In assay [1] the target is Protein kinase C alpha type (Homo sapiens) (UniProt P17252). Particulars: at 1 µM.
For assay [2] the target is unchanged. The note with it: at 10 µM.
In assay [3] the target is Protein kinase C beta type (Homo sapiens) (UniProt P05771). The note with it: at 1 µM.
Assay [4] shares this target. The note with it: at 10 µM.
The target is the same in assay [5]. Particulars: at 1 µM. This is another data set of the same source.
The target is the same in assay [6]. Particulars: at 10 µM. This is another data set of the same source.
Assay [7] deals with Protein kinase C gamma type (Homo sapiens) (UniProt P05129). The note with it: at 1 µM.
For assay [8] the target is unchanged. Particulars: at 10 µM.
Assay [9] has as its target Protein kinase C delta type (Homo sapiens) (UniProt Q05655). Particulars: at 1 µM.
Assay [10] has the same target. The note with it: at 10 µM.
Assay [11] concerns the target T1, Protein kinase C epsilon type (Homo sapiens) (UniProt Q02156).
T1 sequence (whole entry): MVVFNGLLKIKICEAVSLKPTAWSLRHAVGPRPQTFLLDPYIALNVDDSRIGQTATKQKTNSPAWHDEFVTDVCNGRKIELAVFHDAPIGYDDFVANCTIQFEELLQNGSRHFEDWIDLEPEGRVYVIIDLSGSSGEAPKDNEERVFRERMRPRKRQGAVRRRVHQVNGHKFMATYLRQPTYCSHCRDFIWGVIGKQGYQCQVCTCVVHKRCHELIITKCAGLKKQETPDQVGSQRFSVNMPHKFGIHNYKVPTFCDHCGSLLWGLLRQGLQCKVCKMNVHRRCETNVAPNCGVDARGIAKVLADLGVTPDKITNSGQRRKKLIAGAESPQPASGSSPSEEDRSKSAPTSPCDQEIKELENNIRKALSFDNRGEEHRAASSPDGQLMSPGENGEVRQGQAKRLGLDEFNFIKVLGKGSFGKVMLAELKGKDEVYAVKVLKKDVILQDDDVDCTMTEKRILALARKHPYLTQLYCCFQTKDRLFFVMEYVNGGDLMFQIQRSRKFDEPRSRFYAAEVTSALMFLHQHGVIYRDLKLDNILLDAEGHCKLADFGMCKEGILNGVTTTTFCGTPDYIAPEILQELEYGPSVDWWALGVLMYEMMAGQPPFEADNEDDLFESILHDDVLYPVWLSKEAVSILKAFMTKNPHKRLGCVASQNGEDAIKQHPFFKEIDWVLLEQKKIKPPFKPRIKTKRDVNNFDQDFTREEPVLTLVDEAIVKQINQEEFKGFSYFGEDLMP
Particulars: at 1 µM.

The target of assay [12] is T1, Protein kinase C epsilon type (Homo sapiens). The note with it: at 10 µM.

Chain of Protein kinase C delta type (Homo sapiens) (Q05655 whole entry, looked up): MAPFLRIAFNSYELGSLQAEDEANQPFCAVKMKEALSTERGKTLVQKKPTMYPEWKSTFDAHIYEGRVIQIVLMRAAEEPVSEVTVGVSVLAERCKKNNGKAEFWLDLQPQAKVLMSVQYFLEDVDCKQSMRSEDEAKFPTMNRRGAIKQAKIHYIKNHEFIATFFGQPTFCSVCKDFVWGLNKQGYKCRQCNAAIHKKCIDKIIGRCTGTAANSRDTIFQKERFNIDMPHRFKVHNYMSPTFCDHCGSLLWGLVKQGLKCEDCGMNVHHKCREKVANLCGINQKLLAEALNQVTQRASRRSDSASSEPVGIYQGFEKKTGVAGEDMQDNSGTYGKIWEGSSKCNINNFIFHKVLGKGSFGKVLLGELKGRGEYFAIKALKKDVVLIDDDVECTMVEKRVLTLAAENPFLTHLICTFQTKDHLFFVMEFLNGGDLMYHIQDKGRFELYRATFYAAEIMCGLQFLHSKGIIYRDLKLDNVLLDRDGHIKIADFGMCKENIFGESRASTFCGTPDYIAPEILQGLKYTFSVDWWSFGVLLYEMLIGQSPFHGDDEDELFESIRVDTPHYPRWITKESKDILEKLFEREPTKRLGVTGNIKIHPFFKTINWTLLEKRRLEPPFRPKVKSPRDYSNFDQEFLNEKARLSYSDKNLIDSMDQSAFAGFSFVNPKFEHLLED
Chain of Protein kinase C beta type (Homo sapiens) (P05771 2-671 limits assumed): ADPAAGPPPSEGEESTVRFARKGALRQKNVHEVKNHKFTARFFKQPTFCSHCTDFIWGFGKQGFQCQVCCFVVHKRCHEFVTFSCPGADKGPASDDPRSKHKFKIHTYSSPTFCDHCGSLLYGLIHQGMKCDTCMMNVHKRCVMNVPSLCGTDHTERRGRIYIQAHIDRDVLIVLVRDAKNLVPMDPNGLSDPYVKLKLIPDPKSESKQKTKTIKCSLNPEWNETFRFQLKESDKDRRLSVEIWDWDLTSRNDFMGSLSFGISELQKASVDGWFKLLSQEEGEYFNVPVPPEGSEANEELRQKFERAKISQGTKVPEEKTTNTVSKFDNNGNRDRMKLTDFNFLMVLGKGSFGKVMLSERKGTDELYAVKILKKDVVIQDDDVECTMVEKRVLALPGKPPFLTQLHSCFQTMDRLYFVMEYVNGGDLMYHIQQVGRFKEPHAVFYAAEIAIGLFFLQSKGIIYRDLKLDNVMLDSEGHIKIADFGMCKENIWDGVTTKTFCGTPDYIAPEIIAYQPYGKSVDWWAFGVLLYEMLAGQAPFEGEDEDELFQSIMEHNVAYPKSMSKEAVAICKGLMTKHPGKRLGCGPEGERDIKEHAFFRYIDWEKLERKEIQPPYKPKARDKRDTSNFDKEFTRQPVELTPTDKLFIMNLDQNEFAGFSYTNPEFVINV

One may read the residual activity as the signal under treatment as a percentage of the control signal. On to `O=C1NC(=O)/C(=C\c2ccc3nccnc3c2)S1`, for which the residual activity in assay [1] came to 108%; in assay [2], 88%; in [3], 124%; in assay [4] it was 121%; in [5], 101%; in assay [6], 100%. Also, the residual activity worked out at 109% in [7]; 83% in assay [8]; 99% in assay [9]; 81% in [10]; 105% in assay [11]; 95% in [12].
With `NC(=O)c1ccc2[nH]c(-c3ccc(Oc4ccc(Cl)cc4)cc3)nc2c1`, the residual activity came to 99% in [1]; 90% in assay [2]; 111% in [3]; 93% in assay [4]; 95% in assay [5]; 100% in [6]. Also, the residual activity is 90% in assay [7]; 108% in [8]; 104% in assay [9]; 107% in assay [10]; 95% in assay [11]; 85% in assay [12].
As to `COc1ccc(OC)c2c(=S)c3ccccc3[nH]c12`, the residual activity stood at 102% in assay [1]; 101% in assay [2]; 89% in assay [3]; 115% in assay [4]; 106% in assay [5]; 97% in assay [6]. Also, the residual activity in [7] turned out to be 96%; in assay [8], 91%; in [9], 103%; in assay [10] it was 98%; in assay [11], 98%; in assay [12] it was 109%.
In the case of `CC(C)n1cnc2/c(=N/c3cccc(Cl)c3)nc(NCCO)[nH]c21`, the residual activity turned out to be 101% in assay [1]; 63% in assay [2]; 104% in [3]; 89% in assay [4]; 101% in assay [5]; 100% in assay [6]. Moreover, the residual activity was determined as 99% in [7]; 70% in assay [8]; 96% in assay [9]; 82% in assay [10]; 75% in [11]; 92% in assay [12].
Turning to `Cc1ccc(NC2=CC(=O)c3sc(C)nc3C2=O)cc1`, the residual activity in assay [1] was 106%; in assay [2] it was 105%; in [3], 98%; in assay [4] it was 88%; in assay [5], 112%; in [6], 101%. The residual activity in assay [7] was determined as 102%; in assay [8], 108%; in [9], 103%; in assay [10], 102%; in [11], 87%; in assay [12], 94%.
Consider `Oc1ccc(-c2nc(-c3ccc(F)cc3)c(-c3ccncc3)[nH]2)cc1`, for which the residual activity was 112% in assay [1]; 92% in assay [2]; 124% in assay [3]; 85% in assay [4]; 110% in assay [5]; 81% in assay [6]. Also, the residual activity came to 106% in [7]; 103% in assay [8]; 98% in assay [9]; 90% in assay [10]; 122% in assay [11]; 99% in assay [12].
As for `Cn1cnc2cc3c(Nc4cccc(Br)c4)ncnc3cc21`, the residual activity is 101% in assay [1]; 98% in assay [2]; 109% in [3]; 85% in assay [4]; 100% in [5]; 95% in [6]. Further, the residual activity in assay [7] turned out to be 103%; in assay [8] it was 99%; in assay [9], 97%; in assay [10], 100%; in [11] it was 86%; in assay [12], 95%.
`CNc1cc2c(Nc3cccc(Br)c3)ncnc2cn1`: the residual activity in assay [1] is 106%; in assay [2], 95%; in [3], 118%; in [4], 105%; in assay [5], 104%; in [6], 103%. The residual activity in assay [7] is 109%; in assay [8] it was 94%; in [9] it was 104%; in assay [10], 105%; in assay [11], 96%; in assay [12], 99%.
In the case of `CCOc1cc2ncnc(Nc3cccc(Br)c3)c2cc1OCC`, the residual activity in assay [1] was 107%; in [2] it was 97%; in assay [3], 87%; in assay [4], 97%; in [5], 100%; in assay [6] it was 103%. Further, the residual activity is 108% in assay [7]; 112% in [8]; 106% in assay [9]; 104% in assay [10]; 84% in assay [11]; 100% in assay [12].
For the molecule `COc1ccc(S(=O)(=O)N(CCO)c2ccccc2CN(C)C/C=C/c2ccc(Cl)cc2)cc1`, the residual activity was 107% in assay [1]; 94% in assay [2]; 106% in assay [3]; 102% in assay [4]; 115% in assay [5]; 96% in assay [6]. Moreover, the residual activity in [7] came to 99%; in assay [8], 104%; in assay [9], 108%; in assay [10], 106%; in [11] it was 106%; in assay [12] it was 93%.
Regarding `O=C1NC(=O)c2cc(Nc3ccc(F)cc3)c(Nc3ccc(F)cc3)cc21`, the residual activity was determined as 104% in assay [1]; 101% in [2]; 107% in assay [3]; 86% in assay [4]; 93% in [5]; 103% in assay [6]. Also, the residual activity stood at 111% in assay [7]; 98% in assay [8]; 97% in assay [9]; 105% in assay [10]; 67% in assay [11]; 73% in assay [12].
Turning to `N#C/C(=C(\N)Sc1ccc(N)cc1)c1ccccc1C(F)(F)F`, the residual activity in [1] came out at 107%; in assay [2], 96%; in [3] it was 114%; in [4], 104%; in assay [5], 114%; in assay [6], 99%. Also, the residual activity in assay [7] came out at 98%; in [8] it was 104%; in [9], 99%; in assay [10], 104%; in assay [11], 100%; in assay [12] it was 106%.
As to `COc1ccc(C(=O)Nc2sc3c(c2C(N)=O)CCCC3)cc1OC`, the residual activity in [1] was 106%; in [2], 100%; in [3] it was 109%; in assay [4], 94%; in assay [5], 111%; in [6] it was 101%. For the same molecule, the residual activity in assay [7] stood at 117%; in assay [8], 104%; in assay [9] it was 101%; in assay [10], 104%; in assay [11], 89%; in [12], 96%.
Consider `O=c1cc(-c2cccc3c2Sc2ccccc2S3)oc(N2CCOCC2)c1`, for which the residual activity in [1] was 95%; in [2] it was 86%; in assay [3], 102%; in assay [4], 100%; in assay [5], 104%; in assay [6], 101%. The residual activity in [7] was 99%; in assay [8], 95%; in assay [9] it was 100%; in [10], 104%; in assay [11] it was 91%; in assay [12], 94%.
For the molecule `CCC(=O)Nc1ccc2ncnc(Nc3cccc(Br)c3)c2c1`, the residual activity worked out at 100% in assay [1]; 91% in assay [2]; 117% in [3]; 99% in assay [4]; 108% in assay [5]; 104% in assay [6]. For the same molecule, the residual activity in assay [7] amounted to 109%; in assay [8], 100%; in assay [9], 101%; in assay [10], 113%; in assay [11], 79%; in assay [12], 110%.
For `CCN(CC)CCCCN1c2ccccc2Oc2ccc(Cl)cc21`, the residual activity in assay [1] turned out to be 112%; in [2], 107%; in assay [3], 105%; in assay [4] it was 98%; in assay [5], 103%; in [6], 95%. Further, the residual activity in assay [7] stood at 117%; in [8] it was 108%; in assay [9] it was 107%; in [10] it was 111%; in assay [11], 84%; in assay [12] it was 99%.

The record behind these values is ChEMBL document CHEMBL2218924, “A broad activity screen in support of a chemogenomic map for kinase signalling research and drug discovery” (Biochem J, 2013).
